We go through 40 sequences from the OligoGym collection.
Also: reference of the scale not given here.

The first experiment deals with DUSP3. The experiment in a line: pooled miR-30 sensor sort-seq; sequence = guide strand. As to conditions: shRNA.
ATTCTTTTGAGCCAAAGCCTGG yielded a sensor-assay potency score (higher = more potent) of -1.5. Same read-out and setting: next, TTGTAGAAGTTGGCATTGGTGT: -0.415; TCGTTGAGATCCTGCACCGAGA: -1.55.

The sequence TTCAGCACATGGGTGATGCCTA registered a sensor-assay potency score (higher = more potent) of -0.601.

Sequence TGTGATGCCGGAGTCCTTGTAG came in with a sensor-assay potency score (higher = more potent) of 0.0865.

For TTGCCCACGTAGATCCGCGGGG, the sensor-assay potency score (higher = more potent) was -0.843. On the same count and under the same terms, then TTCTGCCGCATCATGAGGTAGG, with -0.351; and TCAATGAAGTCGGCAGCCCTTT, with -0.941; and TTGACGTGCATGAAGGACCTGC, with 0.645.

For another experiment, the target named is DUSP5. The experiment is described as above. As to conditions: shRNA.
TCCATTTGTAGTGTAGGTGGGT: the sensor-assay potency score (higher = more potent) was -0.0708.

ATTCCGAGTAGAAAGTCTCATA displayed a sensor-assay potency score (higher = more potent) of -1.1. The same measure, in the same setting: then TTAAAAACAAAAATCACAGTTG, with 0.309. Same read-out and setting: then TACAGTAGTCAGCACATGCTGT, with -0.0745; and TTGAGGAAGTAGACCCGCGGGC, with -0.647; and TTGACGTTGAGCGAGCCGCGCA, with -0.861.

For TTGGCGAGGAACTCGCACTTGG, the sensor-assay potency score (higher = more potent) is -0.725. Same read-out and setting: next, TCTCACTCTCAATCTTCTCTTG: -0.536; TAGAAAGTCTCATATCCCCCTT: -0.306. Turning to TTCCCTGACACAGTCAATGAAG, the sensor-assay potency score (higher = more potent) was -1.14.

In turn, TTGTAGTGTAGGTGGGTCGCGC returned a sensor-assay potency score (higher = more potent) of -0.607. Same read-out and setting: next, ATGCATGGTAGGCACTTCCAAG: -1.82; TTTACATCCACGCAACACTCAG: -1.07; TTACATCCACGCAACACTCAGG: -0.32. In the case of TTCTGCTGAGCTCTGAGACTGT, the sensor-assay potency score (higher = more potent) was -0.115.

TAGTGTAGGTGGGTCGCGCAGG returned a sensor-assay potency score (higher = more potent) of -0.939. Sequence TTGAGTGGGTAGGCACCGGTGC displayed a sensor-assay potency score (higher = more potent) of -0.999. Same read-out and setting: then TAGCGCGCCGACACCGCGCCGC, with -0.777. Turning to TAGCTGACATTTACCACTGGTT, the sensor-assay potency score (higher = more potent) was -0.934. On the same count and under the same terms, then TTCATAAGGTAAGCCATGCAGA, with -0.386; and TTTGAGGAAGTAGACCCGCGGG, with -0.969. For the sequence TCCTCTCGCAGCTTCTGCCAGT, the sensor-assay potency score (higher = more potent) is -1.18. Sequence TATTGCTTCTTGAAAGTGGGAG showed a sensor-assay potency score (higher = more potent) of 0.394. For TGTAGCTGACATTTACCACTGG, the sensor-assay potency score (higher = more potent) was 0.536.

A further experiment addresses EAPP. The description is as above. As to conditions: shRNA.
Take TACTGCTCTGTCTTCATCCTCG: the sensor-assay potency score (higher = more potent) was 0.413. For TTGGTCACCTGTACTGCTCTGT, the sensor-assay potency score (higher = more potent) stood at 0.00284. In turn, AAAGACTTCATCCTTGTCGTAG showed a sensor-assay potency score (higher = more potent) of -0.0566. The same measure, in the same setting: next, TCATCGTAGTACCTTGTCGGAG: -1.04. In the case of TAGATGATTCACTTTCTCCGGT, the sensor-assay potency score (higher = more potent) worked out at 0.266. Still for that read-out and setting: then TTCCACATCTGTCTCTGCCTTC, with 0.205. As to TAATTCAGCTTCCATCTCCTTT, the sensor-assay potency score (higher = more potent) is -0.368.
